# Assay results as given in PMC11062922 (Nature Chemical Biology, 2023).
# Where two headings read alike, the source gives them in different places.
# Tests used:
# Design in all cases: species or system human, MV4-11 + K-562 + COLO205 + SK-N-BE2 + OVCAR-8
# [1] = tested on: ERBB3; conditions: read-out: apparent Kd; compound concentrations:100 nM and 1000 nM (sheet 'Samples'); n = 1
# [2] = tested on: T1, T10; conditions: read-out: apparent Kd; compound concentrations:100 nM and 1000 nM (sheet 'Samples'); n = 1
# T1 construct: gene NAT10
# [3] = tested on: EGFR; conditions: read-out: apparent Kd, n = 1
# [4] = tested on: RET; conditions: read-out: apparent Kd, compound concentrations: 100 nM and 1000 nM (sheet 'Samples'), n = 1
# [5] = tested on: RIPK2; conditions: read-out: apparent Kd, n = 1
# [6] = tested on: NQO1; conditions: read-out: apparent Kd; compound concentrations: 100 nM and 1000 nM (sheet 'Samples'), CATDS: 0.34789699583550798; n = 1
# [7] = tested on: EPHB6; conditions: read-out: apparent Kd; compound concentrations: 100 nM and 1000 nM (sheet 'Samples'), CATDS: 0.20218817743622799; n = 1
# [8] = tested on: FLT4; conditions: read-out: apparent Kd, compound concentrations: 100 nM and 1000 nM (sheet 'Samples'), n = 1
# [9] = tested on: GAK; conditions: read-out: apparent Kd, compound concentrations: 100 nM and 1000 nM (sheet 'Samples'), n = 1
# [10] = tested on: MAP2K5; conditions: read-out: apparent Kd, n = 1
# [11] = tested on: PDGFRB; conditions: read-out: apparent Kd; compound concentrations: 100 nM and 1000 nM (sheet 'Samples'), CATDS: 0.165477129932846; n = 1
# [12] = tested on: EPHA7; conditions: read-out: apparent Kd; compound concentrations: 100 nM and 1000 nM (sheet 'Samples'), CATDS: 1; n = 1
# [13] = tested on: PIK3CG; conditions: read-out: apparent Kd; compound concentrations: 100 nM and 1000 nM (sheet 'Samples'), CATDS: 0.36055601865019399; n = 1
# [14] = tested on: FLT3; conditions: read-out: apparent Kd; compound concentrations: 100 nM and 1000 nM (sheet 'Samples'), CATDS: 0.14801329572366401; n = 1
# [15] = tested on: LCK; conditions: read-out: apparent Kd, compound concentrations: 100 nM and 1000 nM (sheet 'Samples'), n = 1
# [16] = tested on: MAP4K1; conditions: read-out: apparent Kd; compound concentrations: 100 nM and 1000 nM (sheet 'Samples'), CATDS: 0.115744032998791; n = 1
# [17] = tested on: MAP4K2; conditions: read-out: apparent Kd; compound concentrations: 100 nM and 1000 nM (sheet 'Samples'), CATDS: 7.8376321207257696E-2; n = 1
# [18] = tested on: MAP4K3; conditions: read-out: apparent Kd; compound concentrations: 100 nM and 1000 nM (sheet 'Samples'), CATDS: 7.2653483868183794E-2; n = 1
# [19] = tested on: MAP4K5; conditions: read-out: apparent Kd; compound concentrations: 100 nM and 1000 nM (sheet 'Samples'), CATDS: 9.0249941941856496E-2; n = 1
# [20] = tested on: TNIK; conditions: read-out: apparent Kd; compound concentrations: 100 nM and 1000 nM (sheet 'Samples'), CATDS: 6.8078386206779196E-2; n = 1
# [21] = tested on: TNK1; conditions: read-out: apparent Kd; compound concentrations: 100 nM and 1000 nM (sheet 'Samples'), CATDS: 9.7568423036534901E-2; n = 1
# [22] = tested on: GARS; conditions: read-out: apparent Kd; compound concentrations: 100 nM and 1000 nM (sheet 'Samples'), CATDS: 0.112943260502492; n = 1
# [23] = tested on: MAP3K6; conditions: read-out: apparent Kd; compound concentrations: 100 nM and 1000 nM (sheet 'Samples'), CATDS: 0.103040219928506; n = 1
# [24] = tested on: MTOR; conditions: read-out: apparent Kd; compound concentrations: 100 nM and 1000 nM (sheet 'Samples'), CATDS: 0.20477857042049299; n = 1
# [25] = tested on: PIK3C2A; conditions: read-out: apparent Kd; compound concentrations: 100 nM and 1000 nM (sheet 'Samples'), CATDS: 0.109461657335159; n = 1
# [26] = tested on: PIK3CA; conditions: read-out: apparent Kd; compound concentrations: 100 nM and 1000 nM (sheet 'Samples'), CATDS: 0.41958784794042803; n = 1
# [27] = tested on: PRKDC; conditions: read-out: apparent Kd; compound concentrations: 100 nM and 1000 nM (sheet 'Samples'), CATDS: 0.14221616768717599; n = 1
# [28] = tested on: RAB14; conditions: read-out: apparent Kd; compound concentrations: 100 nM and 1000 nM (sheet 'Samples'), CATDS: 0.14270902117051201; n = 1
# [29] = tested on: FRK; conditions: read-out: apparent Kd; compound concentrations: 100 nM and 1000 nM (sheet 'Samples'), CATDS: 0.227181560235134; n = 1
# [30] = tested on: HCK; conditions: read-out: apparent Kd; compound concentrations: 100 nM and 1000 nM (sheet 'Samples'), CATDS: 0.17687822419951399; n = 1
# [31] = tested on: LYN; conditions: read-out: apparent Kd; compound concentrations: 100 nM and 1000 nM (sheet 'Samples'), CATDS: 0.140123988269205; n = 1
# [32] = tested on: TNK2; conditions: read-out: apparent Kd; compound concentrations: 100 nM and 1000 nM (sheet 'Samples'), CATDS: 0.21718962243178; n = 1
# [33] = tested on: GRK6; conditions: read-out: apparent Kd; compound concentrations: 100 nM and 1000 nM (sheet 'Samples'), CATDS: 0.114980307902388; n = 1
# [34] = tested on: HSP90B1; conditions: read-out: apparent Kd; compound concentrations: 100 nM and 1000 nM (sheet 'Samples'), CATDS: 0.138909392239214; n = 1
# [35] = tested on: MAP2K1; conditions: read-out: apparent Kd; compound concentrations: 100 nM and 1000 nM (sheet 'Samples'), CATDS: 0.11714915098763; n = 1
# [36] = tested on: MAPK10; conditions: read-out: apparent Kd; compound concentrations: 100 nM and 1000 nM (sheet 'Samples'), CATDS: 0.46372584389591998; n = 1
# [37] = tested on: MAPK8; conditions: read-out: apparent Kd; compound concentrations: 100 nM and 1000 nM (sheet 'Samples'), CATDS: 0.17853758786403801; n = 1
# [38] = tested on: MAPK9; conditions: read-out: apparent Kd; compound concentrations: 100 nM and 1000 nM (sheet 'Samples'), CATDS: 0.26244745216645099; n = 1
# [39] = tested on: NUAK1; conditions: read-out: apparent Kd; compound concentrations: 100 nM and 1000 nM (sheet 'Samples'), CATDS: 0.245714515933597; n = 1
# [40] = tested on: PLK4; conditions: read-out: apparent Kd; compound concentrations: 100 nM and 1000 nM (sheet 'Samples'), CATDS: 0.36168703025704801; n = 1
# [41] = tested on: PTK2; conditions: read-out: apparent Kd; compound concentrations: 100 nM and 1000 nM (sheet 'Samples'), CATDS: 0.26626379457403998; n = 1
# [42] = compound concentrations:100 nM and 1000 nM (sheet 'Samples')
smiles,measurement,setting,value
C[C@@H]1CC[C@@H](C(=O)Nc2ccccc2)CN1c1cc(-c2ccc3c(N)n[nH]c3c2)nc(N)n1 [GSK2286062A],potency estimated from few doses,[1],1760 nM
same,potency estimated from few doses,[2],1120 nM
COc1cc2ncnc(Nc3ccc(C)c(O)c3)c2cc1OC.Cl [GW410563A],potency estimated from few doses,"[3]; compound concentrations: 100 nM and 1000 nM (sheet 'Samples'), CATDS: 0.29565759118255602",439 nM
same,potency estimated from few doses,[4]; CATDS: 0.33989373739411199,326 nM
same,potency estimated from few doses,"[5]; compound concentrations: 100 nM and 1000 nM (sheet 'Samples'), CATDS: 0.37374612171419203",272 nM
CC(=O)NCc1cccc(C#Cc2cncnc2Nc2ccc(OCc3cccc(F)c3)c(Cl)c2)c1 [GW807930X],potency estimated from few doses,"[3]; compound concentrations: 100 nM and 1000 nM (sheet 'Samples'), CATDS: 0.88842612806031096",149 nM
same,potency estimated from few doses,[6],2230 nM
COc1ccc(N2Cc3cnc(Nc4ccccc4)nc3N([C@@H]3CC[C@@H](O)C3)C2=O)cc1 [RO4383596-000],potency estimated from few doses,[7],1300 nM
same,potency estimated from few doses,[8]; CATDS: 0.213105830255753,1170 nM
same,potency estimated from few doses,[9]; CATDS: 0.27304535513380701,756 nM
same,potency estimated from few doses,"[10]; compound concentrations: 100 nM and 1000 nM (sheet 'Samples'), CATDS: 0.176800836122779",1750 nM
same,potency estimated from few doses,[11],2060 nM
COc1cccc(NC(=O)NCCNc2ccnc(Nc3ccc(F)cc3)n2)c1 [GSK1379879A],potency estimated from few doses,[12],2400 nM
Cl.O=C(O[C@H]1CN[C@H](C#Cc2cc3ncnc(Nc4ccc5c(cnn5Cc5ccccc5)c4)c3s2)C1)N1CCOCC1 [GSK200398A_KCGS],potency estimated from few doses,[3]; [42],26.7 nM
same,potency estimated from few doses,[10]; [42],2200 nM
same,potency estimated from few doses,[5]; [42],936 nM
CC(=O)Nc1cccc(C#Cc2cncnc2Nc2ccc(OCc3cccc(F)c3)c(Cl)c2)n1 [GW794726X],potency estimated from few doses,"[3]; compound concentrations: 100 nM and 1000 nM (sheet 'Samples'), CATDS: 0.81532426513796596",184 nM
same,potency estimated from few doses,[13],1440 nM
CN(c1ccc(NC(=O)Nc2ccc(OC(F)(F)F)cc2)cc1)c1ccnc(Nc2cccc(S(N)(=O)=O)c2)n1 [GW806742X],potency estimated from few doses,[14],336 nM
same,potency estimated from few doses,[8]; CATDS: 0.285311181024344,122 nM
same,potency estimated from few doses,[15]; CATDS: 8.5117028494468894E-2,1110 nM
same,potency estimated from few doses,[16],536 nM
same,potency estimated from few doses,[17],1420 nM
same,potency estimated from few doses,[18],1830 nM
same,potency estimated from few doses,[19],951 nM
same,potency estimated from few doses,[4]; CATDS: 0.14686027995557299,340 nM
same,potency estimated from few doses,[20],2360 nM
same,potency estimated from few doses,[21],783 nM
Nc1ncnc2c1ncn2-c1cccc2ccccc12 [SKF-97184],potency estimated from few doses,[22],1670 nM
same,potency estimated from few doses,[23],2270 nM
same,potency estimated from few doses,[24],419 nM
same,potency estimated from few doses,[25],1840 nM
same,potency estimated from few doses,[26],132 nM
same,potency estimated from few doses,[27],896 nM
same,potency estimated from few doses,[28],889 nM
Cc1ccc(C(=O)Nc2ccc(Nc3ccnc4cc(-c5ccccn5)ccc34)cc2O)cc1.Cl [GW440146A],potency estimated from few doses,[29],250 nM
same,potency estimated from few doses,[30],398 nM
same,potency estimated from few doses,[15]; CATDS: 0.18982268752043399,346 nM
same,potency estimated from few doses,[31],686 nM
same,potency estimated from few doses,"[10]; compound concentrations: 100 nM and 1000 nM (sheet 'Samples'), CATDS: 0.111910092443395",1450 nM
same,potency estimated from few doses,[32],270 nM
CCC(=O)c1c(-c2ccccc2)c2cc(Cl)ccc2c(=O)n1Cc1cc(S(C)(=O)=O)n(CC(N)=O)n1 [TPKI-105],potency estimated from few doses,[33],2180 nM
same,potency estimated from few doses,[34],1090 nM
same,potency estimated from few doses,[35],2010 nM
same,potency estimated from few doses,[36],90.1 nM
same,potency estimated from few doses,[37],543 nM
same,potency estimated from few doses,[38],235 nM
CCC(=O)Nc1cccc(Oc2nc(Nc3ccc(N4CCN(C)CC4)cc3OC)ncc2Cl)c1 [WZ4003],potency estimated from few doses,[9]; CATDS: 0.18485172893482499,1600 nM
same,potency estimated from few doses,[39],760 nM
same,potency estimated from few doses,[40],371 nM
same,potency estimated from few doses,[41],643 nM
